# Assay results reported in ChEMBL document CHEMBL3988442, “University of Dundee, Small-Polar-MMV Screening Library” (2021).
# Among all 48,000 compounds or so, about 13,000 (27%) showed an effect of 50% or more. The list shows a part of the results.
# System: Wolbachia pipientis
# Test: Anti-Wolbachia Cell-Based Screen
# Assay type: functional
# Parameters: scale not given: in the data most compounds retested in dose-response had high values
# Details: 5 µM
row,SMILES,Percent Effect
1,CC(NC(=O)N1CCC[C@H]1CO)c1noc(-c2ccccc2)n1 (some centres not stated),5.475%
2,COCCC(=O)N1C[C@@H](O)[C@H](N2CCN(c3ccccc3)CC2)C1,133.4%
3,O=C(O)C(F)(F)F.O=C(c1ccno1)N1CCc2ncnc(-c3ccncc3)c2CC1,111.4%
4,Cc1cccc(CCC(=O)NCC2CCCN2c2cccnn2)c1 (configuration not stated),7.373%
5,CCOCC1CN(C(=O)c2ccoc2)Cc2nn(C)cc21 (configuration not stated),-3.903%
6,c1c[nH]c2nc(C3CCNC3)nc-2c1 (configuration not stated),89.57%
7,COc1ccc(CNC(Cn2cncn2)c2ccccc2)cc1C (configuration not stated),-2.513%
8,Cc1nc(N2CCCC2C(=O)NCc2ccsc2)nc2ccccc12 (configuration not stated),-0.4338%
9,NC(=O)CN1CCC2(CC1)CC(=O)c1ccc3ccccc3c1O2,103.8%
10,CN(CC(F)(F)F)C(=O)C1CSCN1C(=O)OC(C)(C)C (configuration not stated),6.249%
11,Cc1oc(-c2ccsc2)nc1CNC(C)Cn1cccn1 (configuration not stated),-4.999%
12,CCCS(=O)(=O)N1C[C@@H](c2ccccc2)[C@@]2(CCNC2=O)C1,108.5%
13,CC(NC(=O)C(C)(C)C#N)c1ccc(OCC2CC2)c(F)c1 (configuration not stated),5.136%
14,CN(CCNC(=O)N1CCN(Cc2ccon2)CC1)c1ccccc1,-8.314%
15,O=C(c1ccn(-c2cccc(F)c2)n1)N1CCN(CC2CC2)CC1,1.903%
16,CCc1nccn1C1CCCN(C(=O)c2ccn(-c3ccccc3)n2)C1 (configuration not stated),-25.66%

row,SMILES,Percent Effect
1,O=C(O)C(F)(F)F.O=C([C@H]1C[C@H]2OCC[C@H]2N(C(=O)c2ccccn2)C1)N1CCCCO1,-2.538%
2,CNC(=O)NCC(CO)Cc1ccccc1OC(F)(F)F (configuration not stated),119.9%
3,CN(CCc1noc(C2CC2)n1)C(=O)CCc1cc2n(n1)CCCNC2,5.558%
4,CCOc1ccccc1OC1CCN(C(=O)c2ccc(=O)[nH]n2)CC1,-11.25%
5,COCC(NC(=O)c1cc[nH]n1)c1cccc(C(F)(F)F)c1 (configuration not stated),-1.057%
6,CCN(CC)C(=O)Cn1ccc2cc(NC(=O)C3CCCO3)ccc21 (configuration not stated),-12.1%
7,O=C(O)C(F)(F)F.O=C(c1ccc(F)cc1)N1C[C@@H]2COC[C@]2(COc2cccnc2)C1,125.5%
8,O=C([C@H]1CCCO1)N1CC[C@@H](O)[C@@H]1Cc1ccccc1,97.77%
9,COc1cc(OC)cc(N2CCC(NC(=O)c3ccc[nH]3)CC2)c1,-4.011%
10,Cc1nn(CC(C)C)c(N(C)C)c1CNCc1ccc(CO)c(F)c1,108.6%
11,CN(C)C(C(=O)NCCS(=O)(=O)N(C)C)c1cccc(F)c1 (configuration not stated),-10.76%
12,CSc1nc(C2CC2)nc(C)c1C(=O)NCc1ccco1,-1.039%
13,Cc1nc(C)n(CC2CCCN(Cc3cccc(C#N)c3)C2)n1 (configuration not stated),-5.879%
14,O=C1CCCN1CCN1CCC(c2ccn[nH]2)CC1,6.838%
15,COCCN1CCC(CNc2nccc(-c3cnn(C)c3)n2)CC1,12.08%
16,CCOCc1cncc2c1CCN(C(=O)c1cscn1)C2.O=C(O)C(F)(F)F,95.41%
